# An excerpt weighted towards active compounds, which were near 2% of everything screened.
# aSyn yeast inh: inhibitors of alpha-synuclein toxicity in yeast. Yeast expressing alpha-synuclein, growth rescue, BacTiter-Glo, 24 h. Potency, µM (doses to about 46.1 µM), most hits filed as activators. 0.14% of 370,000 active; also: nearly all actives have a fitted effect of over 65% in size
#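 Galactose-induced alpha-syn yeast (OD600=0.02, raffinose-pregrown) + pinned cpd, 24 hr, 30 deg C; growth by BacTiter-Glo luminescence. Growth restoration scores as activation.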
# Abeta yeast res: compounds reversing amyloid beta toxicity in yeast; yeast expressing A-beta42, growth rescue, OD600, 48 h; response scale: 0% DMSO, 100% iron-clioquinol control; AID 1347071; 0.063% of 410,000 active; Potency, µM (titrated, usually from 46.1 µM), usual class: activators; also: nearly all actives have a fitted effect of over 55% in size
#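 Yeast A-beta toxicity model in growth medium with pinned compounds, 48 h at 30 C; growth read as absorbance at 600 nm. Normalized to FeCl3/clioquinol equimolar mix (positive) and DMSO (negative).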
# FUS suppressor: suppressors of FUS proteinopathy in yeast | S. cerevisiae FUS-expressing, growth rescue, OD600, 24 h | Potency, µM (doses to about 76.6 µM), usual class: activators | 0.24% of 390,000 active | AID 1347120; also: nearly all actives have a fitted effect of over 55% in size
#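 Toxicity suppression screen in FUS-yeast. Cells induced with 2% galactose, starting OD 0.005, treated 24hr at 30C with compounds at multiple final concentrations; growth by OD600.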
# GRP78 ERSR act: induces the endoplasmic reticulum stress response in human glioma cells. 0.02% of 420,000 active. U87-MG GRP78 promoter luciferase reporter, 16 h. Potency, µM, actives largely listed as activators. AID 602332; also: series mostly up to about 76 µM; nearly all actives have a fitted effect of over 35% in size
#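 ERSR induction read as luciferase luminescence (Bright-Glo, 10 min at room temperature) in stably transfected human U87-MG glioma cells exposed to compounds for 16 h, using GRP78 as sensor.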
# TDP43 rescue: inhibitors of TDP-43 toxicity in yeast | TDP-43 expressing yeast growth rescue, BacTiter-Glo, 24 h | Potency, µM (doses to about 46.1 µM), actives largely listed as activators | 1.8% of 410,000 active; also: nearly all actives have a fitted effect of over 50% in size
#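 In this qHTS, compounds that restore growth of yeast expressing TDP-43 appear as activators. Cells (OD600=0.02, galactose medium, raffinose-pregrown) are incubated with compound 24 hr at 30 deg C and growth is quantified by BacTiter-Glo.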
# MBNL1 CUG block: inhibitors of human MBNL1 binding to CUG repeat RNA | AID 2675 | 0.036% of 280,000 active | TR-FRET MBNL1-His/biotin-(CUG)12 binding, 665/545 ratio | Potency, µM (series often up to 57.5 µM), usual class: inhibitors; active = well fitted inhibition curve with a large enough effect in the signal ratio, with a control signal flat, not every such curve was filed as active; inconclusive = small, poorly fitted or top-dose-only effect, or effect the other way, or a change in a side signal; inactive = no such curve, though single readings can be large or run the other way; the % refers to the signal ratio
# Target sequence (Q9NR56 whole entry, looked up): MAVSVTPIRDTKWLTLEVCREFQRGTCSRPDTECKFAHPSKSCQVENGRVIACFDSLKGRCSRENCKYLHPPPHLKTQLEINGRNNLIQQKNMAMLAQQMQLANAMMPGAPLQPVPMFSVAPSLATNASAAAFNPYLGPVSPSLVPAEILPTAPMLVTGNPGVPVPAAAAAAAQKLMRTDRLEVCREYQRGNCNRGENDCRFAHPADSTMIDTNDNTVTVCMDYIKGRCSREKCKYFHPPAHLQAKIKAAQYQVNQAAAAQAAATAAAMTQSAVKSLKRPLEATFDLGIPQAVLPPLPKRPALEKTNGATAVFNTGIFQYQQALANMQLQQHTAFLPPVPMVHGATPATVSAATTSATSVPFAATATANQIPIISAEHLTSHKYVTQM
#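 Inhibition of protein-RNA binding appears as loss of TR-FRET between terbium anti-His antibody on MBNL1-His and streptavidin-XL665 on biotin-(CUG)12. Activity is normalized to buffer-only and uninhibited-complex controls.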
# Hits are given with their value; – = inactive; ? = inconclusive; · = no result shown; [ ] = another dose, or the depositor's remark. Unless noted, calls follow the shape of the dose curve; as a rule, active = well fitted curve in the direction sought with a large enough effect; inconclusive = small, poorly fitted or top-dose-only effect, or another doubt; inactive = no such curve, though single readings can be large; an effect the other way counts as inactive or inconclusive.
SMILES,aSyn yeast inh,Abeta yeast res,FUS suppressor,GRP78 ERSR act,TDP43 rescue,MBNL1 CUG block
CCc1ccc(-c2ccc(C(=O)Oc3ccc(Br)cc3)cc2)nc1,·,–,–,–,?,·
Cc1c(C(=O)Nc2ccc3c(c2)OCCO3)sc2ncnc(N3CCCCC3C)c12 (configuration not stated),–,–,–,–,16µM,–
COc1ccccc1NC(=O)Nc1ccnn1C1CCN(C(=O)c2ccccn2)CC1,–,–,–,–,–,–
Cn1ccc2c(-c3ccc(C(C)(C)C)cc3)cc3c(c21)C1CCC3C1 (configuration not stated),–,–,–,–,–,·
Cc1ccc(S(=O)(=O)Nc2ccc3nc(C)sc3c2)c(C)c1,–,–,–,–,13µM,·
O=C(CCSc1ccccc1Cl)Nc1cccc([N+](=O)[O-])c1,–,–,–,–,18µM,–
O=C(Nc1nc2ccccc2c2nc3ccccc3n12)c1ccc(F)cc1,·,·,·,·,·,–
O=C1[C@@H](C2CCCCC2)[C@@H]2c3ccccc3C=NN2[C@@H]2c3ccccc3C=NN12,·,·,–,·,·,·
O=C(/C=C/c1ccccc1)Nn1c(-c2cccs2)nc2ccccc2c1=O,–,–,–,–,–,–
Cc1nc(/C(N)=N/OC(=O)c2cccc(Cl)c2)c(C(F)(F)F)o1,–,–,–,–,20µM,·
O=C1CCC2(CCC(c3ccccc3)CC2)N1CC[C@@H](O)c1ccccc1 (some centres not stated),·,·,–,·,·,·
Cc1sc(-n2c(C)cc(/C=C3\SC(=S)NC3=O)c2C)c(C#N)c1C,–,–,16µM,?,–,–
COc1ccc(C(C)C)cc1S(=O)(=O)NCCc1c(C)[nH]c2c(Cl)cccc12,·,–,–,·,6.3µM,·
COc1ccc(-c2csc3ncnc(N4CCN(S(=O)(=O)c5cccs5)CC4)c23)cc1,–,–,–,–,13µM,·
Cc1ccccc1CNC(=O)c1cccc2c1C(=O)N(Cc1cccnc1)C2,·,·,–,·,·,·
CCN(CC)c1ccc(/C=C/c2ccncc2)cc1,·,·,·,–,·,·
Cc1ccc(-c2c(C(=O)N(C)Cc3ccccc3)oc(=O)c3ccccc23)cc1,–,–,?,–,13µM,?
COC(=O)c1c(NC(=O)C2Cc3ccccc3C(=O)O2)sc2c1CCCC2 (configuration not stated),–,–,–,–,–,–
Cc1nc2sccn2c1CN1CCOc2ccc(CN3C[C@@H](C)O[C@@H](C)C3)cc2C1,·,·,·,–,·,·
CCCC(=O)N1CCc2cc(OC)c(OC)cc2C1COc1ccc(C(=O)OC)cc1 (configuration not stated),–,–,?,–,–,·
C/C(=N\NC(=O)c1cc(-c2cccs2)nc2ccccc12)c1ccccn1,14µM,13µM,–,–,22µM,–
O=C(Nc1ccccc1N1CCN(C(=O)c2ccc(Cl)cc2)CC1)c1ccc2c(c1)OCO2,·,–,?,–,6.3µM,–
O=C(Nc1ccc(F)cc1Cl)C1CCCN1S(=O)(=O)c1cccc2cccnc12 (configuration not stated),·,·,–,·,·,·
CCOC(=O)C1=NOC(C(=O)NCc2ccccc2)(C(=O)c2ccc(OC)cc2)C1 (configuration not stated),·,·,–,·,·,·
CCOc1ccccc1CNS(=O)(=O)c1cc(-c2onc(C)c2C)ccc1OC,·,–,?,–,–,·
SMILES,aSyn yeast inh,Abeta yeast res,FUS suppressor,GRP78 ERSR act,TDP43 rescue,MBNL1 CUG block
O=C(Nc1ccc(Cl)cc1)c1sccc1-n1cccc1,–,–,–,–,?,·
NS(=O)(=O)c1cccc(NC(=O)CCSc2ccccc2Cl)c1,–,–,·,–,–,·
COc1ccc(OC)c2sc(N3CCN(C(=O)C(C)(C)C)CC3)nc12,·,–,–,–,22.4µM,·
O=C(Nc1ccc(F)cc1)c1ccc(CSc2ccccc2)o1,–,–,–,–,16µM,–
COC(=O)Oc1c(Br)c(=O)oc2ccccc12,–,–,–,–,3.5µM,·
CCOc1cc(C(c2c(C)[nH]n(-c3ccccc3)c2=O)c2c(C)[nH]n(-c3ccccc3)c2=O)ccc1O,·,–,–,–,–,·
O=C(NC(=S)Nc1ccc(S(=O)(=O)Nc2ncccn2)cc1)c1ccc(Br)cc1,–,–,–,–,–,–
